# Results: the supplement of paper PMC7411054
# Tests used:
# Details in all cases: treatment time: 24 h
# A549-ACTB-RAB5A [1] = test: lowest phenotypically active concentration; higher = less potent
# In short: (§1)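 After 24 h at 0.3, 1, 3 or 9 µM, with four wells per treatment, fifteen gene-edited A549, HepG2 and WPMY1 reporter lines carrying BFP, GFP and RFP/FusionRed were imaged live. Each well's live-cell features were expressed relative to solvent control wells. Deviation required ≥3 of 4 wells past the 95th percentile of control Euclidean distances, and reproducibility a median replicate Pearson correlation over the 95th percentile of non-replicates. Phenotypic activity rested on both.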
# A549-CANX-COX4 [2] = test: as above
# In short: as §1
# A549-GM130-SQSTM1 [3] = test: as above
# In short: as §1
# A549-TP53BP1-CLTA [4] = test: as above
# In short: as §1
# A549-TUBA1B-RELA [5] = test: as above
# In short: as §1
# A549-ACTB-RAB5A [6] = test: phenotypically active (imaging signature differs from DMSO and reproducible) at any of 0.3-9 uM (binary (1 = active, 0 = inactive)); higher = active
# In short: as §1
# A549-CANX-COX4 [7] = test: as above
# In short: as §1
# A549-GM130-SQSTM1 [8] = test: as above
# In short: as §1
# A549-TP53BP1-CLTA [9] = test: as above
# In short: as §1
# A549-TUBA1B-RELA [10] = test: as above
# In short: as §1
# HepG2-ACTB-RAB5A = test: as above
# In short: as §1
# HepG2-CANX-COX4 = test: as above
# In short: as §1
# HepG2-GM130-SQSTM1 = test: as above
# In short: as §1
# HepG2-TP53BP1-CLTA = test: as above
# In short: as §1
# HepG2-TUBA1B-RELA = test: as above
# In short: as §1
# WPMY1-ACTB-RAB5A = test: as above
# In short: as §1
# WPMY1-CANX-COX4 = test: as above
# In short: as §1
# WPMY1-GM130-SQSTM1 = test: as above
# In short: as §1
# WPMY1-TP53BP1-CLTA = test: as above
# In short: as §1
# WPMY1-TUBA1B-RELA = test: as above
# In short: as §1
compound,measurement,setting,value
C[C@]12CCC(=O)C=C1CC[C@@H]1[C@@H]2[C@@H](O)C[C@@]2(C)[C@H]1CC[C@]2(O)C(=O)CO [hydrocortisone],lowest phenotypically active concentration,A549-ACTB-RAB5A [1],≤ 0.3 µM
same,lowest phenotypically active concentration,A549-CANX-COX4 [2],≤ 0.3 µM
same,lowest phenotypically active concentration,A549-GM130-SQSTM1 [3],≤ 0.3 µM
same,lowest phenotypically active concentration,A549-TP53BP1-CLTA [4],≤ 0.3 µM
same,lowest phenotypically active concentration,A549-TUBA1B-RELA [5],≤ 0.3 µM
same,phenotypically active,A549-ACTB-RAB5A [6],1 (active)
same,phenotypically active,A549-CANX-COX4 [7],1 (active)
same,phenotypically active,A549-GM130-SQSTM1 [8],1 (active)
same,phenotypically active,A549-TP53BP1-CLTA [9],1 (active)
same,phenotypically active,A549-TUBA1B-RELA [10],1 (active)
same,phenotypically active,HepG2-ACTB-RAB5A,0 (inactive)
same,phenotypically active,HepG2-CANX-COX4,0 (inactive)
same,phenotypically active,HepG2-GM130-SQSTM1,0 (inactive)
same,phenotypically active,HepG2-TP53BP1-CLTA,0 (inactive)
same,phenotypically active,HepG2-TUBA1B-RELA,0 (inactive)
same,phenotypically active,WPMY1-ACTB-RAB5A,0 (inactive)
same,phenotypically active,WPMY1-CANX-COX4,0 (inactive)
same,phenotypically active,WPMY1-GM130-SQSTM1,0 (inactive)
same,phenotypically active,WPMY1-TP53BP1-CLTA,0 (inactive)
same,phenotypically active,WPMY1-TUBA1B-RELA,0 (inactive)
C[C@@H]1O[C@@H](OC[C@H]2O[C@@H](Oc3c(-c4ccc(O)c(O)c4)oc4cc(O)cc(O)c4c3=O)[C@H](O)[C@@H](O)[C@@H]2O)[C@H](O)[C@H](O)[C@H]1O [Quercétine-3-rutinoside],lowest phenotypically active concentration,A549-ACTB-RAB5A [1],9 µM
same,phenotypically active,A549-ACTB-RAB5A [6],1 (active)
same,phenotypically active,A549-CANX-COX4 [7],0 (inactive)
same,phenotypically active,A549-GM130-SQSTM1 [8],0 (inactive)
same,phenotypically active,A549-TP53BP1-CLTA [9],0 (inactive)
same,phenotypically active,A549-TUBA1B-RELA [10],0 (inactive)
same,phenotypically active,HepG2-ACTB-RAB5A,0 (inactive)
same,phenotypically active,HepG2-CANX-COX4,0 (inactive)
same,phenotypically active,HepG2-GM130-SQSTM1,0 (inactive)
same,phenotypically active,HepG2-TP53BP1-CLTA,0 (inactive)
same,phenotypically active,HepG2-TUBA1B-RELA,0 (inactive)
same,phenotypically active,WPMY1-ACTB-RAB5A,0 (inactive)
same,phenotypically active,WPMY1-CANX-COX4,0 (inactive)
same,phenotypically active,WPMY1-GM130-SQSTM1,0 (inactive)
same,phenotypically active,WPMY1-TP53BP1-CLTA,0 (inactive)
same,phenotypically active,WPMY1-TUBA1B-RELA,0 (inactive)
C[C@]12CC[C@@H]3c4ccc(OS(=O)(=O)O)cc4CC[C@H]3[C@@H]1CCC2=O [estrone sulfuric acid],phenotypically active,A549-ACTB-RAB5A [6],0 (inactive)
same,phenotypically active,A549-CANX-COX4 [7],0 (inactive)
same,phenotypically active,A549-GM130-SQSTM1 [8],0 (inactive)
same,phenotypically active,A549-TP53BP1-CLTA [9],0 (inactive)
same,phenotypically active,A549-TUBA1B-RELA [10],0 (inactive)
same,phenotypically active,HepG2-ACTB-RAB5A,0 (inactive)
same,phenotypically active,HepG2-CANX-COX4,0 (inactive)
same,phenotypically active,HepG2-GM130-SQSTM1,0 (inactive)
same,phenotypically active,HepG2-TP53BP1-CLTA,0 (inactive)
same,phenotypically active,HepG2-TUBA1B-RELA,0 (inactive)
same,phenotypically active,WPMY1-ACTB-RAB5A,0 (inactive)
same,phenotypically active,WPMY1-CANX-COX4,0 (inactive)
same,phenotypically active,WPMY1-GM130-SQSTM1,0 (inactive)
same,phenotypically active,WPMY1-TP53BP1-CLTA,0 (inactive)
same,phenotypically active,WPMY1-TUBA1B-RELA,0 (inactive)
CCCC(=O)O[C@]1(C(=O)COC(C)=O)CC[C@H]2[C@@H]3C[C@H](F)C4=CC(=O)C=C[C@]4(C)[C@@]3(F)[C@@H](O)C[C@@]21C [difluprednate],lowest phenotypically active concentration,A549-ACTB-RAB5A [1],≤ 0.3 µM
same,lowest phenotypically active concentration,A549-CANX-COX4 [2],≤ 0.3 µM
same,lowest phenotypically active concentration,A549-GM130-SQSTM1 [3],≤ 0.3 µM
same,lowest phenotypically active concentration,A549-TP53BP1-CLTA [4],≤ 0.3 µM
same,lowest phenotypically active concentration,A549-TUBA1B-RELA [5],≤ 0.3 µM
same,phenotypically active,A549-ACTB-RAB5A [6],1 (active)
same,phenotypically active,A549-CANX-COX4 [7],1 (active)
same,phenotypically active,A549-GM130-SQSTM1 [8],1 (active)
same,phenotypically active,A549-TP53BP1-CLTA [9],1 (active)
same,phenotypically active,A549-TUBA1B-RELA [10],1 (active)
same,phenotypically active,HepG2-ACTB-RAB5A,0 (inactive)
same,phenotypically active,HepG2-CANX-COX4,0 (inactive)
same,phenotypically active,HepG2-GM130-SQSTM1,0 (inactive)
same,phenotypically active,HepG2-TP53BP1-CLTA,0 (inactive)
same,phenotypically active,HepG2-TUBA1B-RELA,0 (inactive)
same,phenotypically active,WPMY1-ACTB-RAB5A,0 (inactive)
same,phenotypically active,WPMY1-CANX-COX4,0 (inactive)
same,phenotypically active,WPMY1-GM130-SQSTM1,0 (inactive)
same,phenotypically active,WPMY1-TP53BP1-CLTA,0 (inactive)
same,phenotypically active,WPMY1-TUBA1B-RELA,0 (inactive)
CCC(=O)OCC(=O)[C@@]1(OC(=O)CC)[C@@H](C)C[C@H]2[C@@H]3CCC4=CC(=O)C=C[C@]4(C)[C@@]3(Cl)[C@@H](O)C[C@@]21C [beclomethasone-dipropionate],lowest phenotypically active concentration,A549-ACTB-RAB5A [1],≤ 0.3 µM
same,lowest phenotypically active concentration,A549-CANX-COX4 [2],≤ 0.3 µM
same,lowest phenotypically active concentration,A549-GM130-SQSTM1 [3],≤ 0.3 µM
same,lowest phenotypically active concentration,A549-TP53BP1-CLTA [4],≤ 0.3 µM
same,lowest phenotypically active concentration,A549-TUBA1B-RELA [5],≤ 0.3 µM
same,phenotypically active,A549-ACTB-RAB5A [6],1 (active)
same,phenotypically active,A549-CANX-COX4 [7],1 (active)
same,phenotypically active,A549-GM130-SQSTM1 [8],1 (active)
same,phenotypically active,A549-TP53BP1-CLTA [9],1 (active)
same,phenotypically active,A549-TUBA1B-RELA [10],1 (active)
same,phenotypically active,HepG2-ACTB-RAB5A,0 (inactive)
same,phenotypically active,HepG2-CANX-COX4,0 (inactive)
same,phenotypically active,HepG2-GM130-SQSTM1,0 (inactive)
same,phenotypically active,HepG2-TP53BP1-CLTA,0 (inactive)
same,phenotypically active,HepG2-TUBA1B-RELA,0 (inactive)
same,phenotypically active,WPMY1-ACTB-RAB5A,0 (inactive)
same,phenotypically active,WPMY1-CANX-COX4,0 (inactive)
same,phenotypically active,WPMY1-GM130-SQSTM1,0 (inactive)
same,phenotypically active,WPMY1-TP53BP1-CLTA,0 (inactive)
same,phenotypically active,WPMY1-TUBA1B-RELA,0 (inactive)
